From PubChem BioAssay
HepG2 tox – HepG2 cytotoxicity, counter-screen for TGF-b inhibitors; HepG2 CAGA-GFP viability, ATP luminescence, 18 h; Potency, µM (top dose mostly 46.1 µM), usual class: cytotoxic; 410,000 tested, 0.76% active; AID 588856
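CellTiter-Glo luminescence gave cytotoxicity after 18 hours at 37 degrees C. The cells were HepG2 CAGA-GFP in 1% FBS DMEM, stimulated with 500 pg/mL TGF-beta after compound addition. %Activity was normalised to no-cell wells (complete cell-killing) and DMSO (no toxicity), and curves were fitted and classified.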
DT40 TDP1 CPT – growth inhibition of DT40 Tdp1-/-;hTDP1 cells with camptothecin (screen for TDP1 inhibitors); chicken DT40 Tdp1-/-;hTDP1 cells + 20 nM CPT, ATP luminescence, 48 h; 420,000 tested, 12% active; AID 686979; Potency, µM (top dose mostly 46.2 µM), actives largely listed as inhibitors; further: nearly all actives have a fitted effect of over 55% in size
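Cell growth measured by CellTiter-Glo luminescence after a minimum 48 h, 37 C compound exposure with 20 nM CPT in Tdp1-knockout DT40 cells stably expressing hTDP1, seeded 400/well; qHTS titration format.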
IL1B secr inh – inhibitors of inflammasome signaling (IL-1 beta secretion); 360,000 tested, 4.7% active; THP-1 LPS/ATP IL-1B secretion, AlphaLISA, 16 h; active compounds read low; activity change, % at 57.5 µM; AID 743279; in the data active means activity change below about -50%; inconclusive means mostly about -30% to -49%
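Secreted IL-1B measured by AlphaLISA bead assay after 16 h compound exposure of THP-1 cells; compounds (final up to 57.5 uM) added 1 h before LPS (250 ng/mL) and ATP (1.25 mM) stimulation; lower signal means less secretion.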
S-ASM inh – blocks human secretory acid sphingomyelinase; placental ASM, HMU-PC fluorogenic substrate, 60 min; AID 504937; 340,000 tested, 0.006% active; P17405; Potency, µM (highest dose often 57.5 µM), actives largely listed as inhibitors
Target sequence (P17405 47-631 limits assumed): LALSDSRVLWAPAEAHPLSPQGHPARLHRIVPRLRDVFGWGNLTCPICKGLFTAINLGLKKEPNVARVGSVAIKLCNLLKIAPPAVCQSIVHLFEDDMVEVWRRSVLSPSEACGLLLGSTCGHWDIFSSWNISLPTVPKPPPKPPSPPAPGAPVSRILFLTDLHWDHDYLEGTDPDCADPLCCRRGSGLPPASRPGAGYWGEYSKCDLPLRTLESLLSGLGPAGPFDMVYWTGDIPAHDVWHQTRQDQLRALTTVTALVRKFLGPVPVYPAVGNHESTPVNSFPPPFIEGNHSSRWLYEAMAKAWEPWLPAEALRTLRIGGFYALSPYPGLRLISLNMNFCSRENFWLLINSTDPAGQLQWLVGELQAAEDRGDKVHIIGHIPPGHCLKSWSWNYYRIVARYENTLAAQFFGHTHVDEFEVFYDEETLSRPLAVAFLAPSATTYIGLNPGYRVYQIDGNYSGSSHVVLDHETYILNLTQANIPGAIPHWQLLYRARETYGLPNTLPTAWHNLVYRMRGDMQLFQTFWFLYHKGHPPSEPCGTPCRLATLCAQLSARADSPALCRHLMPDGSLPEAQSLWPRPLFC
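HMU-PC0 cleavage (9 uM final) by human placental ASM, 60 min at 37 °C following 10 min compound exposure at RT; stopped at pH 10, fluorescence Ex 386/Em 447 nm.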
TGFb SMAD3 inh – TGF-b pathway inhibition | 410,000 tested, 1.2% active | AID 588855 | Potency, µM (top dose mostly 46.1 µM), actives largely listed as inhibitors | HepG2 CAGA-GFP TGF-b/SMAD3 reporter, GFP fluorescence, 18 h; TGF-beta stimulated, 500 pg/mL final; further: nearly all actives have a fitted effect of over 65% in size
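TGF-beta reporter screen: HEPG2 CAGA-GFP, 1% FBS, 500 pg/mL TGF-beta final, 18 h; per-cell GFP summed per well; curves fitted and categorized by class.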
TDP1 cell noCPT – qHTS for Inhibitors of human tyrosyl-DNA phosphodiesterase 1 (TDP1): qHTS in cells in absence of CPT; DT40 Tdp1-/- hTDP1 cells, no CPT, ATP luminescence, 48 h; Potency, µM (series often up to 46.2 µM), hits mostly inhibitors; 420,000 tested, 15% active; further: nearly all actives have a fitted effect of over 55% in size
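Cells were dispensed at 400 per well, compounds added by pin tool, plates incubated ≥48 hr at 37 °C, then CellTiter-Glo added for 30 min at room temperature before luminescence reading. Line: DT40 Tdp1-/- complemented with hTDP1; camptothecin omitted.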
Hits are given with their value; [ ] = dose if it differs, or a comment. Hits are enriched below; roughly 19% of the tested compounds scored in any of these assays. Unless noted, the call rests on the fitted dose curve; in most records, active means well fitted curve in the direction sought with a large enough effect; inconclusive means small, poorly fitted or top-dose-only effect, or another doubt; inactive means no such curve, though single readings can be large; an effect the other way counts as inactive or inconclusive.

Screening c1ccc2c(c1)NCC1CCCN21 (stereo unspecified) returned HepG2 tox inactive, DT40 TDP1 CPT 21µM, IL1B secr inh inactive, S-ASM inh inactive, TGFb SMAD3 inh inactive and TDP1 cell noCPT 16µM.
Screening COC(=O)c1ccccc1NC(=O)N1CCC(n2c(C)nc3cccnc32)CC1 returned HepG2 tox inactive, DT40 TDP1 CPT inconclusive, TGFb SMAD3 inh inactive and TDP1 cell noCPT inconclusive.
CC1CC(C)(C)NC(=S)N1CCCC(=O)Nc1ccc(F)cc1 (stereo unspecified) was read as HepG2 tox inactive, DT40 TDP1 CPT inactive, IL1B secr inh inactive, S-ASM inh inactive, TGFb SMAD3 inh inactive and TDP1 cell noCPT 18µM.
For COc1ccccc1C1CN(Cc2cccc3c2OCO3)Cc2ccccc2O1 (stereo unspecified) the results were DT40 TDP1 CPT inactive[9.04 µM] and TDP1 cell noCPT inactive.
For CC(C)CC(=O)N(c1nnc(-c2cccnc2)s1)C1CCCC1 the results were HepG2 tox inactive, DT40 TDP1 CPT inactive, IL1B secr inh inactive, S-ASM inh inactive, TGFb SMAD3 inh inactive and TDP1 cell noCPT inconclusive.
Screening Cc1ccc(Cl)cc1N1CCN(C(=O)C2CCN(c3nnc(-n4cccc4)s3)CC2)CC1 returned HepG2 tox inactive, DT40 TDP1 CPT inconclusive, IL1B secr inh inactive, S-ASM inh inactive, TGFb SMAD3 inh inconclusive and TDP1 cell noCPT 16µM.
Screening O=C(NCc1ccc(F)cc1)C1CCCN1C(=O)Nc1cccc(F)c1 (stereo unspecified) returned HepG2 tox inactive, DT40 TDP1 CPT inactive, IL1B secr inh inactive, S-ASM inh inactive, TGFb SMAD3 inh inactive and TDP1 cell noCPT inactive.
Screening COc1ccc(C(=O)N2CCCCC2c2cc(C(=O)NCc3ccc(F)cc3)no2)cc1 (stereo unspecified) returned HepG2 tox inactive, DT40 TDP1 CPT 16µM, IL1B secr inh inactive, TGFb SMAD3 inh inactive and TDP1 cell noCPT inconclusive.
`CCCCC(CC)CNC(=O)c1ccc2c(=O)n(Cc3ccc(OC)cc3)c(=O)[nH]c2c1` (stereo unspecified) gave HepG2 tox inactive, DT40 TDP1 CPT 20.6µM, TGFb SMAD3 inh inactive and TDP1 cell noCPT inconclusive.
Screening CCCCOc1ncnc2c1[nH]c1ccc(OCC)cc12 returned HepG2 tox inactive, DT40 TDP1 CPT inactive, IL1B secr inh inactive, S-ASM inh inactive, TGFb SMAD3 inh inactive and TDP1 cell noCPT inactive.
Screening COc1ccc(CNC(=O)Cn2c(=O)ccc3cc(S(=O)(=O)N4CCCC4)ccc32)cc1 returned HepG2 tox inactive, DT40 TDP1 CPT inactive, TGFb SMAD3 inh inactive and TDP1 cell noCPT inactive.
For Cc1cc2oc(=O)cc(-c3ccccc3)c2c(C)c1-c1ccc(N(C)C)cc1 the results were HepG2 tox inactive, DT40 TDP1 CPT inconclusive, IL1B secr inh inactive, S-ASM inh inactive, TGFb SMAD3 inh inconclusive and TDP1 cell noCPT inconclusive.
CC(OC(=O)c1cccc(S(=O)(=O)N(C)C)c1)C(=O)NCc1ccc2c(c1)OCO2 (stereo unspecified) was read as HepG2 tox inactive, DT40 TDP1 CPT inactive, IL1B secr inh inactive, S-ASM inh inactive, TGFb SMAD3 inh inactive and TDP1 cell noCPT inconclusive.
`COCC(=O)N1CCC[C@@]2(CCN(C(=O)Nc3cccc(C#N)c3)C2)C1` gave DT40 TDP1 CPT inactive and TDP1 cell noCPT inactive.
Screening CCCCCCNC(=O)c1c(O)c2ccccc2[nH]c1=O returned HepG2 tox inactive, DT40 TDP1 CPT inconclusive, IL1B secr inh inactive, S-ASM inh inactive, TGFb SMAD3 inh inactive and TDP1 cell noCPT 13µM.
